{
  "source": "PubChem BioAssay AID743126",
  "about": "(The Scripps Research Institute Molecular Screening Center, 2013)",
  "note": "The campaign covered roughly 370,000 compounds. About 2,100 (0.57%) were called active. Only a selection was taken, and actives are over-represented in it overall. Values without a mark were called inactive.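 Rule for the calls: active = inhibition above mean plus 3 SD of compounds lying within the high and low control bounds (cut at about 19% in these data); inactive = the rest.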",
  "data": [
    {"molecular_target": "Group 3 secretory phospholipase A2 (Homo sapiens) (UniProt Q9NZ20)", "sequence (Q9NZ20 whole entry, looked up)": "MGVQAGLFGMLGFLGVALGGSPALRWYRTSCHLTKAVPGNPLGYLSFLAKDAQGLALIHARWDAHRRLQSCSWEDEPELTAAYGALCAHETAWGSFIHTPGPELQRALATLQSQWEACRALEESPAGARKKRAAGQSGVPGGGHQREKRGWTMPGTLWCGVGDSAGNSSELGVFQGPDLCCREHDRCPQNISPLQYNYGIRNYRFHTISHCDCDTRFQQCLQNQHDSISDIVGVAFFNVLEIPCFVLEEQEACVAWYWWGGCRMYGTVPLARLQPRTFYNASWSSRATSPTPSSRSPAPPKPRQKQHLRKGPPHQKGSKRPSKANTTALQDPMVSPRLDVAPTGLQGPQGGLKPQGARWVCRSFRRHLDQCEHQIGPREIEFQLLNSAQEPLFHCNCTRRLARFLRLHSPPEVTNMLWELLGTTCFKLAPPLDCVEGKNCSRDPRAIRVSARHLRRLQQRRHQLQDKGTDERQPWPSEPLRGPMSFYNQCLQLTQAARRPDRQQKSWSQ", "experiment": "HGIII-sPLA2 enzyme inhibition – biochemical, QFRET, BODIPY PC-A2 liposome substrate, primary screen (AID 743126);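 note: 0% = median of test compound wells and 100% = no enzyme DMSO wells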", "details": "QFRET BODIPY PC-A2 liposome hydrolysis, fluorescence; at 12.2 µM; stronger effect = higher value", "values": [
      {"compound": "CSc1ccc(C=Nn2c(-c3ccc(F)cc3)n[nH]c2=S)cc1", "inhibition": "6.63%"},
      {"compound": "COc1ccc(-n2c(SCC(=O)Nc3ccccc3-c3ccccc3)nnc2-c2cccnc2)cc1", "inhibition": "-5.21%"},
      {"compound": "COc1ccc(-c2ccc(Nc3ccc(S(=O)(=O)N4CCCC4)cc3)nn2)cc1OC", "inhibition": "27.2% (active)"},
      {"compound": "O=[N+]([O-])c1cc(Cl)cc(/C=N/NC(=S)Nc2cc(S(=O)(=O)N3CCOCC3)ccc2Cl)c1O", "inhibition": "16.3%"},
      {"compound": "COc1ccc(CN2C/C(=C/c3ccccc3)N3C(=O)C[C@@H](c4ccccc4)N=C23)c(OC)c1", "inhibition": "-11.6%"},
      {"compound": "CN(C)c1ccc(NC(=O)NC2CCCCN(Cc3ccc(Cl)cc3)C2=O)cc1", "note": "(configuration not stated)", "inhibition": "20.4% (active)"},
      {"compound": "C[C@@H](NC(=O)c1ccccc1OCC(=O)Nc1ccc(I)cc1)C(=O)N(C)Cc1ccccc1", "inhibition": "-8.83%"},
      {"compound": "CC(C)c1ccc(Nc2nnc(SCC(=O)c3nnc(-c4ccccc4)o3)s2)cc1", "inhibition": "22.6% (active)"},
      {"compound": "COc1ccccc1CCNC(=O)C1CCN(c2nc(C)cc(C)n2)CC1", "inhibition": "-0.08%"},
      {"compound": "CC(C)c1cc(C(=O)N/N=C/c2ccoc2)c(O)c(C(C)C)c1", "inhibition": "22.1% (active)"},
      {"compound": "C/C(Cc1ccccc1)=N\\NC(=O)CNC(=O)c1ccc2c(c1)OCCO2", "inhibition": "-4.8%"},
      {"compound": "Nc1ccc2nn(-c3ccc(Cl)cc3)nc2c1", "inhibition": "0.58%"},
      {"compound": "COCCn1c(SCC(=O)Nc2cc(Cl)ccc2OC)nc2c(c1=O)SC(C)C2", "note": "(configuration not stated)", "inhibition": "-0.04%"},
      {"compound": "O=C(NC1CCCCN(Cc2ccc(Cl)cc2)C1=O)c1ccc(Br)cc1", "note": "(configuration not stated)", "inhibition": "2.5%"},
      {"compound": "C=CCn1c(-c2ccc3[nH]c(C)c(C)c3c2)n[nH]c1=S", "inhibition": "-0.35%"},
      {"compound": "Cc1cc(NS(=O)(=O)c2ccc(NC(=O)CSc3nnc(SCc4ccc(F)cc4)s3)cc2)nc(C)n1", "inhibition": "-29.3%"},
      {"compound": "COc1ccc(-n2c(SCC(=O)Nc3ccc(C)c(Cl)c3)nc3ccccc3c2=O)cc1", "inhibition": "14.2%"},
      {"compound": "Cc1ccc(-n2c(SCC(=O)Nc3ccc(S(=O)(=O)Nc4nccs4)cc3)nnc2-c2ccccn2)cc1", "inhibition": "-36.9%"},
      {"compound": "Cc1cc(=O)n(C)c(=O)n1CCCNc1ccccc1", "inhibition": "-0.01%"},
      {"compound": "O=C(NCCc1c[nH]c2ccccc12)OCc1cn(-c2c(F)cccc2F)nn1", "inhibition": "-62.2%"},
      {"compound": "CCOc1ccc2[nH]c(=O)c(CN(CCCO)C(C)=O)cc2c1", "inhibition": "-0.39%"},
      {"compound": "CC(=O)NC(c1cccs1)c1cc(Br)c2cccnc2c1O", "note": "(configuration not stated)", "inhibition": "22% (active)"},
      {"compound": "COc1ccc(C#CCNCc2ccc(OC)cc2OC)cc1", "inhibition": "12.6%"},
      {"compound": "COc1ccc(/C=C2\\CC3(OC(C)=O)CCCN2C3)cc1", "note": "(configuration not stated)", "inhibition": "2.59%"},
      {"compound": "CCOC(=O)C1=C(C)NC2=C(C(=O)CC(C)(C)C2)C1c1ccc2c(c1)OCO2", "note": "(configuration not stated)", "inhibition": "14.4%"},
      {"compound": "CCOc1ccc(Oc2c(Cl)cnn(-c3ccc(C)cc3)c2=O)cc1", "inhibition": "8.12%"},
      {"compound": "CC(C)CNC(=O)OCc1cn(Cc2ccc(F)cc2)nn1", "inhibition": "1.52%"},
      {"compound": "CC(C)(C)c1cc2cccnc2n1Cc1cccc(F)c1", "inhibition": "20.9% (active)"},
      {"compound": "CN(CC(=O)Nc1ccc(OC(F)(F)F)cc1)C(=O)C1CCC1", "inhibition": "14.1%"},
      {"compound": "CCC(C)[C@@H](C(=O)OC)N(CCc1cn(Cc2ccccc2)nn1)S(=O)(=O)c1ccccc1Br", "note": "(some centres not stated)", "inhibition": "-21.7%"},
      {"compound": "COc1ccc(N2CCN(CCNS(=O)(=O)c3ccc(Cl)s3)CC2)cc1", "inhibition": "0.02%"},
      {"compound": "Cc1nn(C)c(C(=O)NNC(=S)NC2CCCCC2)c1Cl", "inhibition": "4.69%"},
      {"compound": "CCN(Cc1ccccc1)C(=O)CN1C(=S)NC(C)(C)CC1C", "note": "(configuration not stated)", "inhibition": "31.1% (active)"},
      {"compound": "CCC(c1ccc(NC(=O)OC(C)(C)C)cc1)c1cc(OC)cc(OC)c1", "note": "(configuration not stated)", "inhibition": "-18.5%"},
      {"compound": "CSC1=NN(c2ccccc2)CN(c2ccccc2)N1C", "inhibition": "21.7% (active)"},
      {"compound": "NC(Cc1ccccc1)c1csc(Nc2cc(Oc3ccccc3)ncn2)n1", "note": "(configuration not stated)", "inhibition": "30.9% (active)"},
      {"compound": "COc1cccc2c(C)c(C(=O)O)[nH]c12", "inhibition": "-1.9%"},
      {"compound": "COc1ccc(/C=C(/NC(=O)c2ccco2)C(=O)Nc2ccc(C(C)=O)cc2)cc1", "inhibition": "10.6%"},
      {"compound": "CCOC(=O)[C@]12CCCCC/C=C\\1N(Cc1ccc(OC)cc1)C(=O)[C@H]2CC(=O)NCc1ccc(C)o1", "inhibition": "-4.43%"},
      {"compound": "Nc1ccc2c(c1)C(O)c1ccc(Cl)cc1-2", "note": "(configuration not stated)", "inhibition": "19.6% (active)"},
      {"compound": "COC(=O)[C@H](C(C)C)N(CCCc1cn(Cc2ccccc2)nn1)S(=O)(=O)c1ccc(F)cc1Br", "inhibition": "-15.2%"},
      {"compound": "COc1ccc(N2CCN(CCNS(=O)(=O)c3ccc([N+](=O)[O-])cc3)CC2)cc1", "inhibition": "-4.09%"},
      {"compound": "O=C(NNC(=O)C1C2CCC(C2)C1C(=O)O)c1ccc(Cl)cc1", "note": "(configuration not stated)", "inhibition": "4.75%"},
      {"compound": "CCOC(=O)C(=O)N(Cc1ccccc1)c1ccccc1C(=O)Nc1cc(OC)ccc1OC", "inhibition": "-2.65%"},
      {"compound": "Clc1ccc(-n2c(COc3ccccc3)nnc2SCc2nc3ccccc3[nH]2)cc1", "inhibition": "-11.3%"},
      {"compound": "Cc1nn(CCOc2ccccc2)c(=O)n1-c1ccccc1F", "inhibition": "3.1%"},
      {"compound": "O=C(c1ccccc1)c1ccc(-c2ccccc2C(=O)NC2CCCCN(Cc3ccc(Cl)cc3)C2=O)cc1", "note": "(configuration not stated)", "inhibition": "-1.89%"},
      {"compound": "Cc1[nH]c(N)nc(=S)c1CCCNc1ccccc1", "inhibition": "23.8% (active)"},
      {"compound": "Cc1cccc(NC(=S)NCCN(C2CCCCC2)C2CCCC2)c1", "inhibition": "23.8% (active)"},
      {"compound": "N#Cc1ccccc1OC[C@@H](O)CN1CCC(C(O)(c2ccccc2)c2ccccc2)CC1", "inhibition": "-25.3%"},
      {"compound": "CC(=O)c1ccc(Nc2nc(C(N)c3ccccc3Cl)cs2)cc1", "note": "(configuration not stated)", "inhibition": "-4.25%"},
      {"compound": "CCCCCCN1CCS(=O)(=O)N(Cc2ccc(C(F)(F)F)cc2)C(C(=O)OC)C1", "note": "(configuration not stated)", "inhibition": "5.31%"},
      {"compound": "O=S(=O)(Nc1ccccn1)c1cccc(S(=O)(=O)c2ccc(Cl)cc2)c1", "inhibition": "-7.39%"},
      {"compound": "C=CCN1C(=O)[C@@H](CC(=O)NCCCOCCCC)[C@]2(C(=O)OCC)CCCCC/C=C/12", "inhibition": "-8.97%"},
      {"compound": "C#CCCN([C@H](C(=O)OC)C(C)C)S(=O)(=O)c1ccc(F)cc1Br", "inhibition": "3.19%"},
      {"compound": "O=C(NC1CCC1)c1ccc(C#Cc2cccc(F)c2)c[n+]1[O-]", "inhibition": "-4.97%"},
      {"compound": "O=S(=O)(NC(=S)Nc1ccccc1)c1ccc(F)cc1", "inhibition": "-1.06%"},
      {"compound": "Cc1ccc(S(=O)(=O)NCc2nc3ccccc3c(=O)n2N)cc1", "inhibition": "2.93%"},
      {"compound": "CCCC[C@H]1C2CC(OC(=O)NCc3ccccc3)C(C2)[C@H]2CCCCN21", "note": "(some centres not stated)", "inhibition": "9.24%"},
      {"compound": "COC(=O)C12C=C3CC(c4ccccc4)=C3C(=O)N1Cc1[nH]c3ccccc3c1C2", "note": "(configuration not stated)", "inhibition": "-7.07%"},
      {"compound": "COc1ccccc1C(=O)CSc1nnc(-c2ccccn2)n1-c1ccccc1", "inhibition": "-16.8%"},
      {"compound": "COc1cc2c(cc1OC)C(c1ccccc1Br)NC(=O)C2", "note": "(configuration not stated)", "inhibition": "13.2%"},
      {"compound": "COCCN(C(=O)c1ccco1)c1nnc(-c2ccc(OC)cc2)s1", "inhibition": "-1.24%"},
      {"compound": "C[C@H]1[C@H](NC(=O)c2cccc(N(C)C)c2)CC[C@@]23CCCN2C(=O)CCC[C@@H]13", "inhibition": "-4.79%"},
      {"compound": "O=C(CN1CCCc2ccccc21)NCc1ccc(F)cc1", "inhibition": "7.05%"},
      {"compound": "C/C(=N\\NC(=S)Nc1ccc(C)cc1)c1cc2ccccc2o1", "inhibition": "23.9% (active)"},
      {"compound": "COc1cccc(NC(=O)CCNS(=O)(=O)c2ccc3c(c2)oc(=O)n3C)c1", "inhibition": "5.16%"},
      {"compound": "O=C(NCCCc1ccccc1)[C@H](Cc1ccccc1)NC1(C(=O)NCCc2c[nH]c3ccccc23)CCC1", "inhibition": "-86.7%"},
      {"compound": "O=C(COc1ccc(S(=O)(=O)NCc2ccccc2)cc1)N1CCOCC1", "inhibition": "20.9% (active)"},
      {"compound": "COc1ccc2c(c1)c(=Cc1ccc(N(C)C)cc1)c1cc(-c3ccccc3)[n+](C)n12", "inhibition": "31.7% (active)"},
      {"compound": "COC[C@@H]1CCCN1c1ccc2c(c1)O[C@H](C)CCN(C1CC1)S2(=O)=O", "inhibition": "-5.4%"},
      {"compound": "O=C(COC(=O)c1ccccc1Cl)NC1CCCCCCC1", "inhibition": "5.22%"},
      {"compound": "N#Cc1ccccc1NC(=O)COc1c(Br)cc(Br)c2cccnc12", "inhibition": "5.73%"},
      {"compound": "c1ccc(C2=Nc3cccc4cccc(c34)N2)cc1", "inhibition": "38.6% (active)"},
      {"compound": "O=C(NC1CCCCN(Cc2cccc(C(F)(F)F)c2)C1=O)c1ccccc1I", "note": "(configuration not stated)", "inhibition": "-1.99%"},
      {"compound": "Cc1ccccc1CN1CCCCC(NC(=O)c2cccc(C#N)c2)C1=O", "note": "(configuration not stated)", "inhibition": "14%"},
      {"compound": "CCOc1ccc(N(CC(=O)Nc2c(C)n(C)n(-c3ccccc3)c2=O)S(=O)(=O)c2ccc(Cl)s2)cc1", "inhibition": "-3.41%"},
      {"compound": "O=C(OCC#CCSc1nnc(-c2ccco2)o1)c1ccc(F)cc1", "inhibition": "1.02%"},
      {"compound": "COc1cccc(CNCc2ccc3c(c2)OCO3)c1", "inhibition": "3.34%"},
      {"compound": "C/C(=N\\NS(=O)(=O)c1cccc([N+](=O)[O-])c1)c1cc2ccccc2o1", "inhibition": "3.51%"},
      {"compound": "C=C(C)C#CC(Cc1ccccc1)NCC1CC1", "note": "(configuration not stated)", "inhibition": "4.73%"},
      {"compound": "CC(C)c1cc(N=O)cc(C(C)C)c1O", "inhibition": "-42.9%"},
      {"compound": "Cc1ccc(NC(=O)CN(C)Cc2ccc(F)cc2)c([N+](=O)[O-])c1", "inhibition": "-1.08%"},
      {"compound": "CCOC(=O)C(C)n1cnc2c(nnn2-c2ccc(F)cc2)c1=O", "note": "(configuration not stated)", "inhibition": "10.8%"},
      {"compound": "CN(C)C(=S)Nc1ccc(Br)cc1Cl", "inhibition": "1.77%"},
      {"compound": "COc1ccnc(NC(=S)N2CCN(c3ncc(C(F)(F)F)cc3Cl)CC2)c1", "inhibition": "23.3% (active)"},
      {"compound": "Nc1ccc(Nc2ccccc2)cc1", "inhibition": "19.5% (active)"}
    ]}
  ]
}
